A short description of assay [1]: NCI Yeast Anticancer Drug Screen. Data for the rad50 strain (AID 155).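 Further: 0% = growth of vehicle-only cultures of the same strain.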 The settings on record: S. cerevisiae rad50 strain growth inhibition, stronger effect = higher value. The method, boiled down: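 Growth of the mutant yeast was measured after compound exposure and referenced to vehicle-treated cultures.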
A short description of assay [2]: NCI Yeast Anticancer Drug Screen. Data for the mec2-1 strain (AID 157). To be noted: S. cerevisiae mec2-1 strain, stronger effect = higher value. In short, it runs like this: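 Test agents were screened against the mec2-1 yeast strain, with defined DNA repair or cell cycle alteration. Growth was scored as inhibition against vehicle-only controls.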
A short description of assay [3]: NCI Yeast Anticancer Drug Screen. Data for the sgs1 mgt1 strain (AID 161).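 Further: 0% = growth of cultures given vehicle only.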 The settings on record: S. cerevisiae sgs1 mgt1 strain, stronger effect = higher value. In short, it runs like this:
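Mutant yeast exposed to compound; growth scored against vehicle-only wells.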

A short description of assay [4]: NCI Yeast Anticancer Drug Screen. Data for the cln2 rad14 strain (AID 165).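 Further: 0% = growth equal to vehicle treated cultures.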 The settings on record: S. cerevisiae cln2 rad14 strain, stronger effect = higher value. The method, boiled down: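 Growth of compound-exposed yeast (cln2 rad14 genotype) measured and expressed as inhibition relative to vehicle.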
Assay [5] can be described thus: NCI Yeast Anticancer Drug Screen. Data for the bub3 strain (AID 167). The settings on record: S. cerevisiae bub3 mutant strain, stronger effect = higher value. In short, it runs like this: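 Whole-cell yeast assay. The mutant strain was incubated with compounds, and growth inhibition was determined by comparison with vehicle-treated cells.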
Assay [6] is described as follows: NCI Yeast Anticancer Drug Screen. Data for the mlh1 rad18 strain (AID 175). The settings on record: S. cerevisiae mlh1 rad18 strain growth inhibition, stronger effect = higher value. In short, it runs like this:
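In this whole-cell yeast screen, a strain with altered DNA damage repair is challenged with compound, and its growth is measured against matched vehicle-treated controls.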

Setting [7] is: at 5.0 µM (retest, dose inferred, filed as 0.5).
The mark [8] stands for this setting: at 50.0 µM (retest, dose inferred, filed as 5.0).

This is part of a sample that, as a whole, favours compounds with a hit. Of some 79,000 tested, about 15% had one in any assay. Unmarked numbers belong to inactive results. The source made the active and inactive calls. No stated cut-off is given here; in the data, active means growth inhibition above about 70%; inactive means the rest.

Consider `CCCCCN=Cc1c(O)c(O)c(C(C)C)c2cc(C)c(-c3c(C)cc4c(C(C)C)c(O)c(O)c(C=NCCCCC)c4c3O)c(O)c12`, for which the growth inhibition is 2% in assay [1] (setting [7]); 43% in assay [1] (setting [8]); 14.8% in assay [1] (at 50.0 µM); -44% in assay [2] (setting [7]); 17% in assay [2] (setting [8]); 62.9% in assay [2] (at 50.0 µM). For the same compound, the growth inhibition in assay [3] (setting [7]) is 2%; in assay [3] (setting [8]), 50%; in assay [3] (at 50.0 µM), 71.8% (active); in assay [4] (setting [7]), 1%; in assay [4] (setting [8]), 11%; in assay [4] (at 50.0 µM) it was 20.4%. In addition, the growth inhibition was -2% in assay [5] (setting [7]); 40% in assay [5] (setting [8]); 30% in assay [5] (at 50.0 µM); 1% in assay [6] (setting [7]); 25% in assay [6] (setting [8]); 68.5% in assay [6] (at 50.0 µM).
Take `CCCSc1ncnc2nc(C)[nH]c12`: the growth inhibition in assay [1] (setting [7]) is -1%; in assay [1] (setting [8]), -1%; in assay [1] (at 50.0 µM), 6.9%; in assay [2] (setting [7]) it was 3%; in assay [2] (setting [8]), -7%; in assay [2] (at 50.0 µM), -14.5%. The growth inhibition is -2% in assay [3] (setting [7]); -3% in assay [3] (setting [8]); 2.25% in assay [3] (at 50.0 µM); 0% in assay [4] (setting [7]); -1% in assay [4] (setting [8]); 39.6% in assay [4] (at 50.0 µM). Besides, the growth inhibition in assay [5] (setting [7]) is -1%; in assay [5] (setting [8]) it was -6%; in assay [5] (at 50.0 µM) it was 1.85%; in assay [6] (setting [7]), 0%; in assay [6] (setting [8]), 0%; in assay [6] (at 50.0 µM) it was -8.25%.
On to `O=C1CSC(c2ccc([N+](=O)[O-])cc2)N1c1ccc(-c2ccc(-n3c(-c4ccccc4)nc4ccccc4c3=O)cc2)cc1` (stereo unspecified), for which the growth inhibition is -1% in assay [1] (setting [7]); 91% (active) in assay [1] (setting [8]); 85.2% (active) in assay [1] (at 50.0 µM); 13% in assay [2] (setting [7]); 79% (active) in assay [2] (setting [8]); 84.4% (active) in assay [2] (at 50.0 µM). The growth inhibition in assay [3] (setting [7]) was 14%; in assay [3] (setting [8]), 93% (active); in assay [3] (at 50.0 µM) it was 94% (active); in assay [4] (setting [7]), 31%; in assay [4] (setting [8]) it was 75% (active); in assay [4] (at 50.0 µM) it was 72.5% (active). Moreover, the growth inhibition in assay [5] (setting [7]) was -14%; in assay [5] (setting [8]), 95% (active); in assay [5] (at 50.0 µM), 95.2% (active); in assay [6] (setting [7]) it was 19%; in assay [6] (setting [8]) it was 96% (active); in assay [6] (at 50.0 µM), 94.8% (active).
As to `CCCCC(CC)COC(=O)c1cc2ccccc2oc1=O` (stereo unspecified), the growth inhibition in assay [1] (setting [7]) is 3%; in assay [1] (setting [8]), 7%; in assay [1] (at 50.0 µM) it was 70.8% (active); in assay [2] (setting [7]), 1%; in assay [2] (setting [8]), 13%; in assay [2] (at 50.0 µM), 61.8%. In addition, the growth inhibition in assay [3] (setting [7]) was 3%; in assay [3] (setting [8]) it was 21%; in assay [3] (at 50.0 µM), 68.5%; in assay [4] (setting [7]) it was 5%; in assay [4] (setting [8]), 4%; in assay [4] (at 50.0 µM) it was 49.5%. Also, the growth inhibition in assay [5] (setting [7]) was 11%; in assay [5] (setting [8]), 35%; in assay [5] (at 50.0 µM) it was 79.6% (active); in assay [6] (setting [7]) it was 3%; in assay [6] (setting [8]), 19%; in assay [6] (at 50.0 µM) it was 67.8%.
As to `CCCCCCCCCCCCCCCC[N+](C)(C)CCl`, the growth inhibition in assay [1] (setting [7]) was 99% (active); in assay [1] (setting [8]) it was 100% (active); in assay [1] (at 50.0 µM), 85.6% (active); in assay [2] (setting [7]) it was 99% (active); in assay [2] (setting [8]) it was 100% (active); in assay [2] (at 50.0 µM), 89.7% (active). The growth inhibition in assay [3] (setting [7]) was 99% (active); in assay [3] (setting [8]) it was 100% (active); in assay [3] (at 50.0 µM), 82.2% (active); in assay [4] (setting [7]) it was 99% (active); in assay [4] (setting [8]) it was 99% (active); in assay [4] (at 50.0 µM), 89% (active). The growth inhibition in assay [5] (setting [7]) is 99% (active); in assay [5] (setting [8]) it was 100% (active); in assay [5] (at 50.0 µM), 87.3% (active); in assay [6] (setting [7]), 99% (active); in assay [6] (setting [8]), 100% (active); in assay [6] (at 50.0 µM), 80.1% (active).
In the case of `[Cl][Pt+2][Cl].[NH-]CC1(C[NH-])CCCC1`, the growth inhibition in assay [1] (setting [7]) is 28%; in assay [1] (setting [8]), 40%; in assay [1] (at 50.0 µM), 0.2%; in assay [2] (setting [7]), 14%; in assay [2] (setting [8]), 19%; in assay [2] (at 50.0 µM) it was 0.9%. Also, the growth inhibition in assay [3] (setting [7]) was 26%; in assay [3] (setting [8]), 39%; in assay [3] (at 50.0 µM), -26.1%; in assay [4] (setting [7]) it was 7%; in assay [4] (setting [8]) it was 30%; in assay [4] (at 50.0 µM), -3.1%. In addition, the growth inhibition was 19% in assay [5] (setting [7]); 34% in assay [5] (setting [8]); -19.2% in assay [5] (at 50.0 µM); 26% in assay [6] (setting [7]); 72% (active) in assay [6] (setting [8]); -30% in assay [6] (at 50.0 µM).
As for `CCCC(c1ccc(O)cc1)c1ccc(O)cc1`, the growth inhibition in assay [1] (setting [7]) was 1%; in assay [1] (setting [8]), 98% (active); in assay [1] (at 50.0 µM), 99.5% (active); in assay [2] (setting [7]) it was -5%; in assay [2] (setting [8]), 99% (active); in assay [2] (at 50.0 µM) it was 99.5% (active). For the same compound, the growth inhibition was -1% in assay [3] (setting [7]); 95% (active) in assay [3] (setting [8]); 99.4% (active) in assay [3] (at 50.0 µM); 12% in assay [4] (setting [7]); 96% (active) in assay [4] (setting [8]); 99.2% (active) in assay [4] (at 50.0 µM). In addition, the growth inhibition in assay [5] (setting [7]) is 1%; in assay [5] (setting [8]), 97% (active); in assay [5] (at 50.0 µM), 99.5% (active); in assay [6] (setting [7]) it was 0%; in assay [6] (setting [8]), 96% (active); in assay [6] (at 50.0 µM) it was 99.5% (active).

(Values after PubChem BioAssay (NCI).)
